Measured values: PubChem BioAssay AID504339 (National Center for Advancing Translational Sciences (NCATS), 2011)
Screen size: about 390,000 compounds; about 17,000 (4.4%) were called active. About 8% were inconclusive and are not listed. What follows is part of a selection rich in actives, with near analogues and random picks from the rest. A number with no mark means an inactive call. Calls follow the shape of the dose curve; as a rule, active = well fitted inhibition curve with a large enough effect; inconclusive = small, poorly fitted or top-dose-only effect; inactive = no such curve, though single readings can be large or run the other way.

target: Lysine-specific demethylase 4A (Homo sapiens) (UniProt O75164); experiment: qHTS Assay for Inhibitors of JMJD2A-Tudor Domain; conditions: AlphaScreen JMJD2A-Tudor / H3K4me3 peptide binding; series mostly up to 114 µM; activity change, negative = inhibition: at the top concentration; also: nearly all actives have a fitted effect of over 50% in size
Sequence (O75164 whole entry, looked up, the tested form may be a part): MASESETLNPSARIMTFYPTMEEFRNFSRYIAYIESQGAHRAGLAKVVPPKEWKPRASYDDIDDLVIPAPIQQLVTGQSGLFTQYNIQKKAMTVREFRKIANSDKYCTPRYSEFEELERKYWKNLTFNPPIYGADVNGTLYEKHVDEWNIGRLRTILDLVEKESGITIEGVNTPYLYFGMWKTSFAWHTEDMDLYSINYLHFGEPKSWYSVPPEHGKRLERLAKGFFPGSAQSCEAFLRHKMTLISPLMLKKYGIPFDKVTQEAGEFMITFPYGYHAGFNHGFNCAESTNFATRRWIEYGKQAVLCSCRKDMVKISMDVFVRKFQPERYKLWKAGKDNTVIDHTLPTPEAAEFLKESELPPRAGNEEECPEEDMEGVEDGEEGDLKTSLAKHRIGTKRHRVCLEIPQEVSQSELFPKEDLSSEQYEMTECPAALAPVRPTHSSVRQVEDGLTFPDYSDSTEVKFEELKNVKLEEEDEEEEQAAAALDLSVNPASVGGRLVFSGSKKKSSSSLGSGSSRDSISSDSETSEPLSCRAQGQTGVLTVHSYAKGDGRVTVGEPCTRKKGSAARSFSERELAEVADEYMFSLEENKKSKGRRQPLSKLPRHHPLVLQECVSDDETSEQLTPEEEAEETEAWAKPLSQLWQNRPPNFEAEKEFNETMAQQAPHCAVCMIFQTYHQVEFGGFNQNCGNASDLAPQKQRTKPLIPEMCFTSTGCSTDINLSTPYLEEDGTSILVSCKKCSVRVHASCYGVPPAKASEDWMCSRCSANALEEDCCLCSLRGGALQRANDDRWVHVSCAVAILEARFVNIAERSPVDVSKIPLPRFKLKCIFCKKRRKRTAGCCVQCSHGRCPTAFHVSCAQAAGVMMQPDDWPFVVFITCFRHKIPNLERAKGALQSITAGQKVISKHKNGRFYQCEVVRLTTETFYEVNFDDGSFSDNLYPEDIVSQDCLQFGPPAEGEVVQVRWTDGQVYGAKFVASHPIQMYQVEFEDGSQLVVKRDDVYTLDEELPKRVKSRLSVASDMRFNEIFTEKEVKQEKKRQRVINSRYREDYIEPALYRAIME
% is scaled to controls: 0 for no effect and ±100 for the full control effect; potency is read from the fitted curve at half-maximal effect.

Structure (SMILES) | activity change, negative = inhibition | Potency
CCC1(CC(C)c2ccccc2)C(=O)NC(=O)NC1=O (configuration not stated) | -5.52% | 
CCN(CC)C(=O)c1ccc(NC(=O)c2cc(-n3cnnc3)ccc2Cl)cc1 |  | inactive
CCOC(=O)C1(c2ccccc2)CCN(CC(O)c2ccc(NC(C)=O)cc2)CC1 (configuration not stated) | -19.3% | 
CCOP(=S)(OCC)SCOC(=O)NCC(=O)OC | 9.97% | 
CNC(=O)O/N=C(\N)Cc1csc2ccc(Cl)cc12 | -16.9% | 
COc1ccc(N2C(=O)/C(=C/c3ccco3)C(=O)NC2=S)cc1 |  | 10 µM (active)
Cc1ccccc1N1C(=O)NC(=O)/C(=C\c2cc(C)n(C)c2C)C1=O | -16.1% | 
Cc1ccccc1NC(=O)COC(=O)c1cc(C)n(C2CC2)c1C | -15.8% | 
CN(C)c1ccc(/C=C2\CC3C4CC=C5CC(O)CCC5(C)C4CCC3(C)C2=O)cc1 (configuration not stated) | -26.2% | 
Cc1cc(-c2n[nH]c(=S)n2-c2ccc(C)c(C)c2)no1 |  | 3.16 µM (active)
CC(CC(C#N)(c1ccccc1)c1ccccc1)N1CCCCC1 (configuration not stated) | -3.5% | 
COC(=O)N(c1ccc(OC)cc1)P1(=S)OCCC(C)O1 (configuration not stated) |  | 79.4 µM (active)
Cc1nc2ccccn2c1P(=S)(N1CCCCC1)N1CCCCC1 | -16.4% | 
O=C(Nc1ccc(Cl)cc1C(=O)c1ccccc1)c1cc(Cl)cc(Cl)c1 | 0.654% | 
COC(=O)C1=C(c2ccc(Cl)c(C(F)(F)F)c2)C[C@@H]2CC[C@H]1N2C(=O)NC(C)C | -15.9% | 
CC(=O)C1(O)CCC2C3CCC4=C(Cl)C(=O)CCC4(C)C3CCC21C (configuration not stated) | -2.76% | 
COc1ccc(CN2C(=O)NC(=O)/C(=C\c3ccc(OC)c(OC)c3OC)C2=O)cc1 |  | 56.2 µM (active)
COCCNC(=O)CN1C2CCC1CC(O)(c1cccnc1)C2 (configuration not stated) | -0.69% | 
Cc1cc(=O)oc2c(C)c(OCC(=O)N3CCN(Cc4ccc5c(c4)OCO5)CC3)ccc12 | -22.9% | 
C[C@]12CCC3C(CC[C@H]4[C@H](O)[C@H](O)CC[C@]34C)C1CCC2=O (some centres not stated) | 2.07% | 
COc1ccc(-n2c(O)c(C(C)=Nc3ccc4c(c3)CCC4)c(=O)[nH]c2=O)cc1 | -6.38% | 

Structure (SMILES) | activity change, negative = inhibition | Potency
CCCCCCCCCCCCn1ccc(=N)cc1 | -6.9% | 
C=CC12CN(C)[C@@H]3C4CO[C@H](C[C@H]41)[C@]1(C(=O)Nc4ccccc41)[C@@H]32 (some centres not stated) | -31.3% | 
Cc1cc(/C=C2/C(=O)NC(=O)N(Cc3ccco3)C2=O)c(C)n1-c1ccc(C(=O)O)cc1 | -22.4% | 
C[C@]12CC[C@H](O)CC1=C([N+](=O)[O-])CC1C2CC[C@@]2(C)C1CC[C@@H]2O (some centres not stated) | -7.53% | 
NCCc1c[nH]c2ccc(O)cc12 | -26.6% | 
CC(C)N(CC#CCC1(O)c2ccccc2-c2ccccc21)C(C)C | -4.64% | 
CCC(C)(O)C(=O)OC1C(=O)OC2CC3C(C)=CC(=O)C(O)C3(C)C3C4(O)OCC23C1C(C)C4O (configuration not stated) | -7.64% | 
O=C(COC(=O)c1ccccc1)Nc1ccccc1Sc1ccccc1 | 73.6% | 
c1cc2c(cc1C1OCC3C(c4ccc5c(c4)OCO5)OCC13)OCO2 (configuration not stated) | -4.08% | 
COc1ccc(Br)cc1CNCCc1cccc(Cl)c1 |  | 22.4 µM (active)
CCN1CCN(Cc2cc(OC)c3c(c2)OCO3)CC1 | -1.66% | 
CCc1nnc(NS(=O)(=O)c2ccc(N=Cc3c(O)n(-c4ccccc4)c(=O)[nH]c3=O)cc2)s1 | -5.84% | 
C=Cn1ccnc1P(=S)(c1cc(N(CC)CC)ns1)c1nccn1C=C | -26.7% | 
COc1cccc(N2C(=O)NC(=O)/C(=C\c3cn(C)c4ccccc34)C2=O)c1 | -18.1% | 
O=C(Cc1ccccc1[N+](=O)[O-])N1CCN(Cc2ccc3c(c2)OCO3)CC1 | -22.4% | 
CCOc1cc(N2CCOCC2)c(OCC)cc1NC(=O)C1=NN(c2cccc(C)c2)C(=O)CC1 |  | 50.1 µM (active)
CN(C)CC1Oc2ccccc2OC1(O)c1ccccc1 (configuration not stated) | 10% | 
O=C(C1CCN(CC2CCCCC2)CC1)N1CCCC1 |  | 50.1 µM (active)
CC12CCC3C(CCC4CC(=O)CCC43C)C1CC(=NO)C2=O (configuration not stated) | -7.64% | 
O=C1NC(=O)N(c2ccc(F)cc2)C(=O)/C1=C/c1ccc2c(c1)CCCN2Cc1ccccc1 | -30.8% | 
Fc1ccc(N2CCN(Cc3ccc4c(c3)OCO4)CC2)cc1 |  | 3.55 µM (active)

Structure (SMILES) | activity change, negative = inhibition | Potency
CSc1ccc(C(=O)C2CCCN(Cc3ccn[nH]3)C2)cc1 (configuration not stated) | -14.8% | 
COC(=O)[C@@H]1C(OC(=O)c2ccccc2)CC2CCC1N2C (some centres not stated) | -13.8% | 
O=c1[nH]c(=O)n(Cc2ccccc2)c(O)c1/C=N/Nc1c(F)c(F)c(F)c(F)c1F | 2.68% | 
Cc1ccc(Oc2cnn(-c3ccccc3)c(=O)c2Br)cc1 | 45.4% | 
COc1cc([C@@H]2c3cc4c(cc3[C@H](OC(C)=O)[C@H]3COC(=O)[C@H]23)OCO4)cc(OC)c1OC | -12.1% | 
CN1CCN(C(=S)SCC(=O)Nc2ccc(Cl)cc2C(=O)c2ccccc2)CC1 |  | 44.7 µM (active)
O=c1c2ccccc2nc(-c2ccc(Cl)cc2Cl)n1-c1ccncc1 | -3.7% | 
Nc1ccc([N+](=O)[O-])cc1 | -18.6% | 
COC1=C[C@@H]2[C@@H]3Cc4ccc(OC)c(O)c4[C@]2(CCN3C)CC1=O | -11.5% | 
O=C(O)c1cc[c]([Sb](=[O])([OH])[OH])cc1[N+](=O)[O-] |  | 0.316 µM (active)
CO[C@H]1[C@@H](O)[C@@H](C)O[C@H](O[C@H]2[C@H](Oc3cccc4c(O)c5c(=O)oc6ccc(C)c7c(=O)oc(c34)c5c67)O[C@H](C)[C@H](O)[C@@H]2O)[C@@H]1O | -8.28% | 
O=C1NC(=O)N(Cc2ccco2)C(=O)/C1=C\c1ccc(-c2ccc(F)cc2)o1 | -24.6% | 
Clc1cccc(Cl)c1Cl | -15.2% | 
CC(=O)OC1C2(CC3N4C(=O)C5(CO)SSC4(CC31O)C(=O)N5C)OC(C)C(C)(C)C2=O (configuration not stated) | -18.1% | 
c1cc2c(cc1CCNC1CCCCCC1)OCO2 |  | 3.16 µM (active)
COC(=O)C1=C(c2c(C)noc2C)C[C@@H]2CC[C@H]1N2C(=O)NCc1ccc2c(c1)OCO2 | -0.714% | 
COc1ccc(CNCCc2c[nH]c3ccccc23)cc1OC |  | 79.4 µM (active)
O=C1NC(=O)C(CCOc2ccccc2)(CCc2ccccc2)C(=O)N1 | 12.6% | 
Cc1cccc(Cn2cccc(C(=O)Nc3ccc4c(c3)OCCO4)c2=O)c1 | -24.4% | 
CC(=O)c1c(O)n(C2CCCCCC2)c(=O)[nH]c1=O | -27.2% | 
